Results from paper PMC11062922 (Nature Chemical Biology, 2023).
pEC50, pKd: −log10 of the molar value. Where two headings read alike, the source gives them in different places.

How the values were obtained:
[1] = system: MOB1A; parameters: species or system human, MV4-11 + K-562 + COLO205 + SK-N-BE2 + OVCAR-8; details: compound concentrations:0.3nM, 1nM, 3nM, 10nM, 30nM, 100nM, 300nM, 1000nM,R2:0.920591021551731,slope:1.01230388230399,EC50 Standard Error, by the legend:Standard error of the EC50 estimation as provided by the drc package.
[2] = system: PKN2; parameters: species or system human, MV4-11 + K-562 + COLO205 + SK-N-BE2 + OVCAR-8; details: compound concentrations:0.3nM, 1nM, 3nM, 10nM, 30nM, 100nM, 300nM, 1000nM,R2:0.99284498309618197,slope:1.0925759067996901,EC50 Standard Error, by the legend:Standard error of the EC50 estimation as provided by the drc package.
[3] = system: PRKACA; parameters: species or system human, MV4-11 + K-562 + COLO205 + SK-N-BE2 + OVCAR-8; details: compound concentrations:0.3nM, 1nM, 3nM, 10nM, 30nM, 100nM, 300nM, 1000nM,R2:0.96854382612038603,slope:0.55494475064464099,EC50 Standard Error, by the legend:Standard error of the EC50 estimation as provided by the drc package.
[4] = system: PRKACB; parameters: species or system human, MV4-11 + K-562 + COLO205 + SK-N-BE2 + OVCAR-8; details: compound concentrations:0.3nM, 1nM, 3nM, 10nM, 30nM, 100nM, 300nM, 1000nM,R2:0.87991730549407599,slope:0.899687988537484,EC50 Standard Error, by the legend:Standard error of the EC50 estimation as provided by the drc package.
[5] = system: PRKCB; parameters: species or system human, MV4-11 + K-562 + COLO205 + SK-N-BE2 + OVCAR-8; details: compound concentrations:0.3nM, 1nM, 3nM, 10nM, 30nM, 100nM, 300nM, 1000nM,R2:0.978843793099339,slope:1.0046603573044399,EC50 Standard Error, by the legend:Standard error of the EC50 estimation as provided by the drc package.
[6] = system: PRKCD; parameters: species or system human, MV4-11 + K-562 + COLO205 + SK-N-BE2 + OVCAR-8; details: compound concentrations:0.3nM, 1nM, 3nM, 10nM, 30nM, 100nM, 300nM, 1000nM,R2:0.97536342523711195,slope:1.1087330186118201,EC50 Standard Error, by the legend:Standard error of the EC50 estimation as provided by the drc package.
[7] = system: PRKCQ; parameters: species or system human, MV4-11 + K-562 + COLO205 + SK-N-BE2 + OVCAR-8; details: compound concentrations:0.3nM, 1nM, 3nM, 10nM, 30nM, 100nM, 300nM, 1000nM,R2:0.97430848163672201,slope:0.92336588926382501,EC50 Standard Error, by the legend:Standard error of the EC50 estimation as provided by the drc package.
[8] = system: TESK2; parameters: species or system human, MV4-11 + K-562 + COLO205 + SK-N-BE2 + OVCAR-8; details: read-out: apparent Kd; compound concentrations:100 nM and 1000 nM (sheet 'Samples'); n = 1
[9] = system: PRKCA; parameters: species or system human, MV4-11 + K-562 + COLO205 + SK-N-BE2 + OVCAR-8; details: compound concentrations:0.3nM, 1nM, 3nM, 10nM, 30nM, 100nM, 300nM, 1000nM,R2:0.94698851760637903,slope:2.0520697350296202,EC50 Standard Error, by the legend:Standard error of the EC50 estimation as provided by the drc package.
[10] = system: ADCK1; details: compound concentrations:3nM, 10nM, 30nM, 100nM, 300nM, 1000nM, 3000nM, 30000nM,R2:0.94101841538293196,slope:0.49878905871205997,EC50 Standard Error, by the legend:Standard error of the EC50 estimation as provided by the drc package.
[11] = system: CSNK2A1;CSNK2A3; details: compound concentrations:3nM, 10nM, 30nM, 100nM, 300nM, 1000nM, 3000nM, 30000nM,R2:0.95393018675228303,slope:1.4690097586887201,EC50 Standard Error, by the legend:Standard error of the EC50 estimation as provided by the drc package.
[12] = system: CSNK2A2; details: compound concentrations:3nM, 10nM, 30nM, 100nM, 300nM, 1000nM, 3000nM, 30000nM,R2:0.98972333089258602,slope:1.29833762231974,EC50 Standard Error, by the legend:Standard error of the EC50 estimation as provided by the drc package.
[13] = system: CSNK2B; details: compound concentrations:3nM, 10nM, 30nM, 100nM, 300nM, 1000nM, 3000nM, 30000nM,R2:0.92635600361285697,slope:3.98443256783656,EC50 Standard Error, by the legend:Standard error of the EC50 estimation as provided by the drc package.
[14] = system: EIF3J; details: compound concentrations:3nM, 10nM, 30nM, 100nM, 300nM, 1000nM, 3000nM, 30000nM,R2:0.88928942104591402,slope:1.5975809400026999,EC50 Standard Error, by the legend:Standard error of the EC50 estimation as provided by the drc package.
[15] = system: IRAK3; details: compound concentrations:3nM, 10nM, 30nM, 100nM, 300nM, 1000nM, 3000nM, 30000nM,R2:0.92660925835613905,slope:0.92534849669637798,EC50 Standard Error, by the legend:Standard error of the EC50 estimation as provided by the drc package.
[16] = system: NQO2; details: compound concentrations:3nM, 10nM, 30nM, 100nM, 300nM, 1000nM, 3000nM, 30000nM,R2:0.94793507341518402,slope:1.3847657393086299,EC50 Standard Error, by the legend:Standard error of the EC50 estimation as provided by the drc package.
[17] = system: IGF1R; parameters: species or system human, MV4-11 + K-562 + COLO205 + SK-N-BE2 + OVCAR-8; details: read-out: apparent Kd, compound concentrations: 100 nM and 1000 nM (sheet 'Samples'), n = 1
[18] = system: INSR; parameters: species or system human, MV4-11 + K-562 + COLO205 + SK-N-BE2 + OVCAR-8; details: read-out: apparent Kd, compound concentrations: 100 nM and 1000 nM (sheet 'Samples'), n = 1
[19] = system: NEK2; parameters: species or system human, MV4-11 + K-562 + COLO205 + SK-N-BE2 + OVCAR-8; details: read-out: apparent Kd, compound concentrations: 100 nM and 1000 nM (sheet 'Samples'), n = 1
[20] = system: SPR; parameters: species or system human, MV4-11 + K-562 + COLO205 + SK-N-BE2 + OVCAR-8; details: read-out: apparent Kd, n = 1

CCn1c(-c2nonc2N)nc2c(C#CC(C)(C)O)nc(OCCN)cc21.CCn1c(-c2nonc2N)nc2c(C#CC(C)(C)O)nc(OCCN)cc21.Cl.Cl [GSK902056A]
pEC50 [1]: 6.65
pKd ([1]; read-out: apparent Kd): 6.65
pEC50 [2]: 6.40
pKd ([2]; read-out: apparent Kd): 6.40
pEC50 [3]: 6.64
pKd ([3]; read-out: apparent Kd): 6.67
pEC50 [4]: 6.84
pKd ([4]; read-out: apparent Kd): 6.84
pEC50 [5]: 6.39
pKd ([5]; read-out: apparent Kd): 6.40
pEC50 [6]: 6.91
pKd ([6]; read-out: apparent Kd): 6.91
pEC50 [7]: 7.23
pKd ([7]; read-out: apparent Kd): 7.23

Cc1cccc(-c2nc(Nc3ccncc3)c3sccc3n2)n1 [GW869641X]
potency estimated from few doses [8]: 1.88 µM

Cc1cccc(Nc2nc(N[C@H]3CCCC[C@H]3N)ncc2C(N)=O)c1.Cl [GSK986310C]
pEC50 [9]: 6.35
pKd ([9]; read-out: apparent Kd): 6.57

Entospletinib
pEC50 [10]: 4.78
pKd ([10]; read-out: apparent Kd): 4.98
pEC50 [11]: 5.80
pKd ([11]; read-out: apparent Kd): 5.80
pEC50 [12]: 5.88
pKd ([12]; read-out: apparent Kd): 5.88
pEC50 [13]: 6.03
pKd ([13]; read-out: apparent Kd): 6.03
pEC50 [14]: 5.79
pKd ([14]; read-out: apparent Kd): 5.79
pEC50 [15]: 5.33
pKd ([15]; read-out: apparent Kd): 5.69
pEC50 [16]: 6.53
pKd ([16]; read-out: apparent Kd): 6.88

COc1ccc(Nc2ncc(C#N)c(Nc3ccccc3C(N)=O)n2)cc1N1CCN(C)CC1.Cl [GSK1558669A]
potency estimated from few doses ([17]; CATDS: 6.9220248980982396E-3): 0.752 µM
potency estimated from few doses ([18]; CATDS: 7.0439666537016601E-3): 0.692 µM
potency estimated from few doses ([19]; CATDS: 6.7574361761292799E-3): 0.849 µM

Cl.NCc1ccc(-c2nc(-c3ccc(Cl)c(O)c3)c(-c3ccncc3)[nH]2)cc1 [SB-476429-A]
potency estimated from few doses ([20]; compound concentrations:100 nM and 1000 nM (sheet 'Samples')): 0.0323 µM

Cn1ncc2c(N)ncnc21 [SKF-18267]
potency estimated from few doses ([17]; CATDS: 4.3813441316225901E-3): 1.08 µM
potency estimated from few doses ([18]; CATDS: 4.5573832930641796E-3): 0.986 µM
potency estimated from few doses ([19]; CATDS: 4.6073088162857699E-3): 0.964 µM
potency estimated from few doses ([20]; compound concentrations: 100 nM and 1000 nM (sheet 'Samples'), CATDS: 4.8201807384516803E-3): 0.876 µM

Nc1nc(Nc2ccccc2)cc(-c2ccc3c(N)n[nH]c3c2)n1 [GSK2225749A]
potency estimated from few doses [8]: 1.62 µM
